The text below walks through data of PubChem BioAssay.

The nature of test [1]: compounds binding Alexa647 anti-His antibody – biochemical, small-molecule microarray, 635 nm fluorescence, artefact control for SMM control protein annotation, primary screen (AID 1128).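 Note: score merges feature fluorescence with signal-to-noise for each printed compound spot.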 To be noted: higher = more signal.
In test [2] the test system is Human papillomavirus type 1a E7 protein (residues 1-88). Kind of test: HPV1a E7 small-molecule binders, primary screen, biochemical, small-molecule microarray, residues 1-88, 635 nm (AID 1129). To be noted: small-molecule microarray binding, fluorescence 635 nm; higher = more signal.
Test [3] deals with Focal adhesion kinase 1 (Homo sapiens) (UniProt Q05397). The test can be described thus: PTK2 protein binding on printed compound slides – biochemical, small-molecule microarray, 635/667 nm fluorescence, BSA, DTT, primary screen (AID 1130).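 Note: composite of spot emission at 667 nm and signal to noise over triplicate slides.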 The following applies: 635 nm fluorescence, higher = more signal.
Test [4] relates to Fibrinogen (Alexa647-labelled). The test can be described thus: Alexa647-fibrinogen binding to printed small molecules – biochemical, small-molecule microarray, 635/667 nm fluorescence, artefact control for SMM control-protein annotation, profiling panel (AID 1131).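 Note: z-score merges 667 nm fluorescence with per-spot signal-to-noise over triplicate slides.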 The following applies: fibrinogen-A647 binding fluorescence, higher = more signal.
The target of test [5] is Follistatin (Homo sapiens) (UniProt P19883). Kind of test: FST protein binding to printed compounds – biochemical, small-molecule microarray, 635/667 nm fluorescence, primary screen (AID 1132). To be noted: 635 nm fluorescence, higher = more signal.
The target in test [6] is Fibroblast growth factor 2 (Homo sapiens) (UniProt P09038). Kind of test: basic fibroblast growth factor binding to printed compounds – biochemical, small-molecule microarray, 635/667 nm fluorescence, primary screen (AID 1133). The following applies: FGF2, fluorescence 635/667, higher = more signal.
Test [7] is described as follows: JC-1 mitochondrial potential readout, lung cancer cells – cell-based, A549, JC-1 fluorescence, basal, 24 h, 100 nL, profiling panel (AID 1138).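 Note: A549 lung adenocarcinoma cells under basal conditions with no added stimulus; test concentration not given here.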 To be noted: higher = more signal.
The next test concerns Lefty1. The test can be described thus: Lefty1 protein binding to printed compounds – biochemical, small-molecule microarray, 635/667 nm fluorescence, primary screen (AID 1139). To be noted: fluorescence 635/667, higher = more signal.
Test [8] relates to wheat germ agglutinin (Triticum aestivum), Alexa647-labelled. The test can be described thus: Alexa647-WGA lectin binding to printed small molecules – biochemical, small-molecule microarray, 635/667 nm fluorescence, artefact control for SMM control-protein annotation, profiling panel (AID 1140).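 Note: score merges 667 nm feature emission with signal to noise over triplicate slides.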 To be noted: WGA-A647 binding, 635 nm fluorescence, higher = more signal.
In test [9] the target is Luciferin 4-monooxygenase (Photinus pyralis) (UniProt P08659). Kind of test: inhibition of purified Photinus pyralis luciferase – biochemical, luminescence, purified enzyme, 2006 set, primary screen (AID 1141).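 Note: cell-free assay with purified firefly luciferase at 100 ng per well in PBS; test concentration not given here.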 To be noted: purified firefly luciferase, SteadyGlo luminescence, 30 min; higher = more signal, called active from +8 up or from −8 down.
Test [10] relates to Wnt5a (protein binding on small-molecule microarray). Kind of test: small molecules binding Wnt5a protein – biophysical, small-molecule microarray, 635/667 nm fluorescence, primary screen (AID 1142).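 Note: fluorescence read at 667 nm with signal to noise per printed feature.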 To be noted: 635 nm fluorescence, higher = more signal.
Test [11] in a line: ATP-based viability of Huh7 replicon cells – cell-based, CellTiter-Glo luminescence, basal, 48 h, cytotoxicity control for HCV replication inhibitor project, primary screen (AID 1143).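 Note: Huh7 hepatoma cells carrying a hepatitis C replication reporter with no stimulus; test concentration not given here.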 The following applies: higher = more signal, called active from +8 up or from −8 down. (Replicon systems follow genome replication, usually without infectious particles.)
Test [12] is described as follows: Pseudomonas biofilm growth suppression – PAO1 strain, BacTiter-Glo luminescence, LB-PBS, primary screen (AID 1144). The following applies: P. aeruginosa PAO1 biofilm, 12 h, higher = more signal.
Test [13] is described as follows: basal CRE-LacZ reporter activity in PC12 – cell-based, unstimulated, primary screen (AID 1145). The following applies: no forskolin, luminescence, 4.5 h, higher = more signal, called active from +8 up or from −8 down.
Test [14] can be described thus: forskolin-driven CRE-LacZ activity in PC12 – cell-based, CRE-LacZ reporter, forskolin-stimulated, primary screen (AID 1146).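 Note: PC12 cells with 6xCRE LacZ reporter stimulated by forskolin 10 µM; beta-galactosidase reporter signal reflecting CREB driven transcription.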 The following applies: luminescence, 4.5 h, higher = more signal, called active from +8 up or from −8 down.
The target of test [15] is Streptavidin (Streptomyces avidinii) (UniProt P22629). The test can be described thus: compounds binding control protein streptavidin – biophysical, small-molecule microarray, 635/667 nm fluorescence, artefact control for SMM compound annotation, primary screen (AID 1147).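 Note: signal reflects streptavidin binding to arrayed compounds as a control protein.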 The following applies: higher = more signal.
The nature of test [16]: probe aInhba binding on compound microarray – biochemical, small-molecule microarray, 635/667 nm fluorescence, primary screen (AID 1148).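 Note: score merges 667nm spot fluorescence with signal-to-noise for antibody binding to printed compounds.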 The following applies: higher = more signal.
The target of test [17] is Torsin-1A (Homo sapiens) (UniProt O14656). The test can be described thus: TOR1A wild-type binding on microarray – cell lysate, small-molecule microarray, lysate, 635/667 nm, primary screen (AID 1149). The following applies: COS7 hTOR1A-WT lysate, 635 nm fluorescence, higher = more signal.
The target is the same in test [18]. The test can be described thus: torsin A mutant lysate binding on microarrays – cell lysate, small-molecule microarray, COS7 lysate, 635/667 nm fluorescence, primary screen (AID 1150).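 Note: score pools 667 nm emission and signal to noise measuring lysate protein binding.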 The following applies: COS7 hTOR1A mutant lysate, 635 nm fluorescence, higher = more signal.
For test [19], the system named is Sonic hedgehog protein (Shh). The test can be described thus: Sonic hedgehog microarray binding compounds – biochemical, small-molecule microarray, 635/667 nm fluorescence, primary screen (AID 1151).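 Note: Shh protein binding to compounds spotted on small-molecule microarray slides; score combines spot fluorescence intensity with signal-to-noise across triplicate slides.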 To be noted: 635 nm fluorescence, higher = more signal.

Active and inactive are the calls of the source. Unless noted, the rule behind the calls is not given here.

Luciferin 4-monooxygenase (Photinus pyralis), sequence (P08659 whole entry, looked up): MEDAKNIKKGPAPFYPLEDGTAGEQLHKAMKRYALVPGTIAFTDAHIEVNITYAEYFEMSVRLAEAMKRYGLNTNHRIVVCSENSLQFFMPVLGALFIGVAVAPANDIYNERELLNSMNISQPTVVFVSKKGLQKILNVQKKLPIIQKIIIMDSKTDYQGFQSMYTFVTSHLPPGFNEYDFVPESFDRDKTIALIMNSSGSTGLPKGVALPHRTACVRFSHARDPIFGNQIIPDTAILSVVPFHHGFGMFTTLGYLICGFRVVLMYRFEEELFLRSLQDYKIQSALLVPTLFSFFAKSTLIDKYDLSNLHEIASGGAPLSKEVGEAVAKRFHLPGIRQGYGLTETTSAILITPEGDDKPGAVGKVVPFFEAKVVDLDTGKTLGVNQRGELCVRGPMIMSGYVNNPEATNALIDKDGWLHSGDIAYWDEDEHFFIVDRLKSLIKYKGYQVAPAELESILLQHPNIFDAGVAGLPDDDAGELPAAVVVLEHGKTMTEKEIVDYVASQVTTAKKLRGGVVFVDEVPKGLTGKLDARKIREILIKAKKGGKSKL
Follistatin (Homo sapiens), sequence (P19883 whole entry, looked up): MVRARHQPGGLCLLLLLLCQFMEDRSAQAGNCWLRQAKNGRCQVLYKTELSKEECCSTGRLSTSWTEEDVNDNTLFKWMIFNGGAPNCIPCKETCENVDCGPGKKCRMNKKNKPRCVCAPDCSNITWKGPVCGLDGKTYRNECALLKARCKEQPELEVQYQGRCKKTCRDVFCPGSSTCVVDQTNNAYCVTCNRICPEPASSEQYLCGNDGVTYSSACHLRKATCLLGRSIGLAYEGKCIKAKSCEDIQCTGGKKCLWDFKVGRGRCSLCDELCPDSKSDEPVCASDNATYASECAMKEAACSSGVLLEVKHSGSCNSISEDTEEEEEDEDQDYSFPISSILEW
Focal adhesion kinase 1 (Homo sapiens), sequence (Q05397 whole entry, looked up): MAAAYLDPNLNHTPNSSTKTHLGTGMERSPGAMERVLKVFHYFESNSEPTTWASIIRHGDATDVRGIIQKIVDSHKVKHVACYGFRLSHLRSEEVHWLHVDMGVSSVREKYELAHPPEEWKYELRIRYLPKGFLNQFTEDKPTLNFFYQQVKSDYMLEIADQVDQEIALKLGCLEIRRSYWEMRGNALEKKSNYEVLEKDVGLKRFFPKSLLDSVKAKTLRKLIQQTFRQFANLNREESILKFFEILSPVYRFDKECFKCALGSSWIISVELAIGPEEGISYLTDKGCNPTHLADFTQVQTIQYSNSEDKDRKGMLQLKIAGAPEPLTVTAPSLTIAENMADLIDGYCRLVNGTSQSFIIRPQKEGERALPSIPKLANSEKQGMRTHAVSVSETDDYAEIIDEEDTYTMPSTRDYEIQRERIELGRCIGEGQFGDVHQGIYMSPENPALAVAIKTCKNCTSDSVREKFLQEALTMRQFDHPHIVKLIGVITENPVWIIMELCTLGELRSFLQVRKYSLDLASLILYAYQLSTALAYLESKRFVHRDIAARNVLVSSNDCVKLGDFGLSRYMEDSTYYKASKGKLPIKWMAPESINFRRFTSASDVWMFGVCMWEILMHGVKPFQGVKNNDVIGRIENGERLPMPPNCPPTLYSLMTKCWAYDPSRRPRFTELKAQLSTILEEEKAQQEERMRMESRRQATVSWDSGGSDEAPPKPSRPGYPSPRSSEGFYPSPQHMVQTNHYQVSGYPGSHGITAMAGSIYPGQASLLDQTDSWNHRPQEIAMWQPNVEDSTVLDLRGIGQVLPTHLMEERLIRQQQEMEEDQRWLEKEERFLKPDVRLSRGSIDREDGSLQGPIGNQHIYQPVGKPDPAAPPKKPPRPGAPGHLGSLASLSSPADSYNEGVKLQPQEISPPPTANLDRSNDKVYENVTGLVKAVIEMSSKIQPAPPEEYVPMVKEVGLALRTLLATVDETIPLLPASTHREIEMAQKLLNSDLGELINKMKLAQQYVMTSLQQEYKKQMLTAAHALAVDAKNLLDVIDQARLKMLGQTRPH
Fibroblast growth factor 2 (Homo sapiens), sequence (P09038 whole entry, looked up): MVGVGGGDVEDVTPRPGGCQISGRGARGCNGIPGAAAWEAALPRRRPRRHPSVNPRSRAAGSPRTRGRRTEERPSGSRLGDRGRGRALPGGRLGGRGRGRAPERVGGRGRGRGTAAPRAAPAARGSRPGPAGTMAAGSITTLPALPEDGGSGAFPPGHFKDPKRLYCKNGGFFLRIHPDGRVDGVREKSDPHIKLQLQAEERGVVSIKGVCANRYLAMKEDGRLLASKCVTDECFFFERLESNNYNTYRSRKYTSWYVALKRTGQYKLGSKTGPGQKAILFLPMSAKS
Torsin-1A (Homo sapiens), sequence (O14656 whole entry, looked up): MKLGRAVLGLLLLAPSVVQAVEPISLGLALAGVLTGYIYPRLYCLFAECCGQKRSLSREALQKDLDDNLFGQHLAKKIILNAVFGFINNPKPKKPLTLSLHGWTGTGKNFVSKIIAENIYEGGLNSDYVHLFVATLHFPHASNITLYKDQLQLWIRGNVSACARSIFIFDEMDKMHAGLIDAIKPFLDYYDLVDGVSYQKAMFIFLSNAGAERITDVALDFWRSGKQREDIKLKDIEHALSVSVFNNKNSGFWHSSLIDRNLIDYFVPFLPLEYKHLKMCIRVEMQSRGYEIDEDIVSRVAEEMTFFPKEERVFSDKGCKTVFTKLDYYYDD
Streptavidin (Streptomyces avidinii), sequence (P22629 whole entry, looked up): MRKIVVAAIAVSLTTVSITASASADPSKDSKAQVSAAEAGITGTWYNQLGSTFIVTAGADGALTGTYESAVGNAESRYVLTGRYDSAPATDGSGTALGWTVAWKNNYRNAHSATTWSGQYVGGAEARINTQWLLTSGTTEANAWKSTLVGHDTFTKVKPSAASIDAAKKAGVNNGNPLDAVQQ

As to `COc1cc2c(cc1OC)CN(C(=O)[C@H]1[C@@H]3C(=O)O[C@@H](c4ccccc4)[C@@H](c4ccccc4)N3[C@@H](c3ccccc3OCCO)[C@]13C(=O)Nc1ccc(C#CC4(O)CCCCCC4)cc13)CC2`, the composite z-score in test [1] is 2.85; in test [2] it was 1.21; in test [3], -0.0047; in test [4], 0.922; in [5], 1.37; in test [6], 1.27. In addition, the composite z-score in the test with Lefty1 was 0.971; in [8], 1.08; in [10] it was 1.01; in [15] it was 0.899; in test [16] it was 0.0119; with Torsin-1A (Homo sapiens) [17], 0.808. Besides, the composite z-score came to 1.12 with Torsin-1A (Homo sapiens) [18] and 1.33 in test [19]. Also, the z-score was -0.627 in [7]; -1.02 (inactive) in test [9]; -3.68 (inactive) in test [11]; -1.5 (inactive) in [12]; -0.231 (inactive) in [13]; 1.57 (inactive) in test [14].
With `COC(=O)[C@@]1(Cc2ccccc2CN=[N+]=[N-])N=C(c2ccc(OCCCO)cc2)O[C@H]1c1ccccc1N=[N+]=[N-]`, the composite z-score was -0.0307 in [1]; 0.339 in test [2]; 1.96 in [3]; 0.694 in test [4]; 0.832 in test [5]; 0.0085 in test [6]. In addition, the composite z-score in the test on Lefty1 is 0.79; in [8], 0.727; in test [10], 0.54; in test [15], -0.104; in test [16], -0.0645; with Torsin-1A (Homo sapiens) [17], -1.42. The results for the composite z-score (with Torsin-1A (Homo sapiens) [18]; in test [19]) were -0.855 and 1.77, respectively. Moreover, the z-score in test [7] is -0.403; in test [9] it was -10.1 (active); in [11], -3.9 (inactive); in [12], -0.174 (inactive); in test [13], 2.28 (inactive); in [14], -0.505 (inactive).
As to `CCCC=C(CCC)[C@@H](NS(=O)(=O)c1cccc(C(F)(F)F)c1)c1ccc(C(=O)OC)cc1`, the composite z-score was 0.54 in [1]; 0.4 in test [2]; -0.209 in test [3]; 0.436 in [4]; 0.572 in test [5]; 0.319 in test [6]. The composite z-score in the test with Lefty1 amounted to 0.0304; in test [8], 0.295; in [10], 1.16; in test [15] it was 0.0276; in [16], 1.43; with Torsin-1A (Homo sapiens) [17] it was 0.258. In addition, the figures for the composite z-score (with Torsin-1A (Homo sapiens) [18]; in test [19]) were -0.223 and 0.116, respectively. Further, the z-score was 0.622 in test [7]; 2.82 (inactive) in test [9]; 0.0804 (inactive) in test [11]; -0.109 (inactive) in test [12]; -0.182 (inactive) in test [13]; -0.547 (inactive) in test [14].
For the compound `CCCC[C@@H]1C[C@H]1[C@@H](NC(=O)c1cccs1)c1ccc(Cl)cc1`, the composite z-score is -0.492 in [1]; -1.19 in test [2]; -0.393 in [3]; -1.26 in test [4]; -1.44 in [5]; -1.6 in test [6]. Further, the composite z-score is -1.58 with Lefty1; -0.746 in test [8]; -0.29 in test [10]; -1.05 in [15]; -0.224 in [16]; -0.989 with Torsin-1A (Homo sapiens) [17]. Also, the values for the composite z-score (with Torsin-1A (Homo sapiens) [18]; in [19]) were -1.01 and -1.75, respectively. Besides, the z-score in [7] was -0.363; in test [9], 0.191 (inactive); in [11], -3.19 (inactive); in test [12], -0.288 (inactive); in test [13], 0.39 (inactive); in test [14], 0.958 (inactive).
As for `CCOC(=O)C1=CC[C@@H](c2ccccc2)N(S(=O)(=O)c2ccc(C)cc2)[C@H]1C`, the composite z-score in [1] turned out to be 1.18; in test [2] it was 1.24; in [3], 0.147; in [4], 1.02; in test [5], 0.92; in test [6] it was 0.952. Moreover, the composite z-score in the test with Lefty1 is 0.778; in test [8], 0.457; in test [10], 0.532; in test [15], 1.85; in [16] it was -0.153; with Torsin-1A (Homo sapiens) [17] it was 1.41. The composite z-score with Torsin-1A (Homo sapiens) [18] is 1.25; in test [19] it was 0.747. Further, the z-score is 3.66 in [7]; 0.347 (inactive) in test [9]; -4.32 (inactive) in test [11]; 0.165 (inactive) in test [12]; -0.0137 (inactive) in [13]; -0.664 (inactive) in test [14].
